{"source": "ChEMBL document CHEMBL2218924", "about": "“A broad activity screen in support of a chemogenomic map for kinase signalling research and drug discovery” (Biochem J, 2013)"}
{"target": "T1, Aurora kinase C (Homo sapiens) (UniProt Q9UQB9)", "T1 sequence (whole entry)": "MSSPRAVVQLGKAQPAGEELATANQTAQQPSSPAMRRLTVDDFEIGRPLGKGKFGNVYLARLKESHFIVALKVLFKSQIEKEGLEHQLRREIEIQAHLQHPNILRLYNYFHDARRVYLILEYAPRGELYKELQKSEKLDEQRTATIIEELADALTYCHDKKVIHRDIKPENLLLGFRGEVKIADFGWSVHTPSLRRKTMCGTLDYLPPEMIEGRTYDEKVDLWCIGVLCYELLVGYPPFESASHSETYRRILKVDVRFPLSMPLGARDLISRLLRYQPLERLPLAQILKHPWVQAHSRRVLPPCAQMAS", "conditions": "at 10 µM", "units": {"residual activity": "%"}}
{"smiles": "CCN(CC)CCCCN1c2ccccc2Oc2ccc(Cl)cc21", "residual activity": 92}
{"smiles": "O=[N+]([O-])c1ccc(-c2nc(-c3ccc(F)cc3)c(-c3ccncc3)[nH]2)cc1", "residual activity": 92}
{"smiles": "Cc1ccc(S(=O)(=O)/C=C/C#N)cc1", "residual activity": 90}
{"smiles": "COc1cc2ncnc(Nc3ccc(NC(=O)c4ccccc4)cc3)c2cc1OC", "residual activity": 4}
{"smiles": "Cn1nc2c3c(cccc31)C(=O)c1ccccc1-2", "residual activity": 58}
{"smiles": "Cc1nc2cc3nc(-c4cccs4)cnc3cc2n1C", "residual activity": 42}
{"smiles": "COc1cc2ncnc(N3CCN(C(=O)Nc4ccc(Oc5ccccc5)cc4)CC3)c2cc1OC", "residual activity": 25}
{"smiles": "CC(C)n1cnc2/c(=N/c3cccc(Cl)c3)nc(NCCO)[nH]c21", "residual activity": 52}
{"smiles": "Cc1cc(Nc2nc(-c3ccccc3)nc3ccccc23)n[nH]1", "residual activity": 4}
{"smiles": "Cc1cncc2cccc(S(=O)(=O)N3CCCN(C(=O)CN)C[C@H]3C)c12", "residual activity": 1}
{"smiles": "Cc1cccc(-c2[nH]c(C(C)(C)C)nc2-c2ccc3c(c2)OCO3)n1", "residual activity": 82}
{"smiles": "N#Cc1cnc2cnc(NCc3cccnc3)cc2c1Nc1ccc(F)c(Cl)c1", "residual activity": 54}
{"smiles": "COc1ccc(S(=O)(=O)N(CCO)c2ccccc2CN(C)C/C=C/c2ccc(Cl)cc2)cc1", "residual activity": 88}
{"smiles": "c1ccc2c(-c3ccncc3)c[nH]c2c1", "residual activity": 46}
{"smiles": "c1ccc(-c2n[nH]cc2-c2ccnc3ccccc23)nc1", "residual activity": 66}
{"smiles": "O=C(Nc1cccc(Nc2nccc(Nc3cccc(C(F)(F)F)c3)n2)c1)C1CC1", "residual activity": 62}
{"smiles": "O=C1Nc2cc(Br)ccc2/C1=C1/Nc2ccccc2/C1=N\\O", "residual activity": 76}
{"smiles": "COc1ccc(OC)c2c(=S)c3ccccc3[nH]c12", "residual activity": 75}
{"smiles": "O=C1NC(=O)c2c1c1c3ccccc3[nH]c1c1[nH]c3cc(Br)ccc3c21", "residual activity": 59}
{"smiles": "O=C(Nc1cccc(Nc2cc(Nc3cccc(C(F)(F)F)c3)ncn2)c1)C1CC1", "residual activity": 87}
{"smiles": "N#CCCc1ccc2c(c1)-c1[nH]c3ccc([N+](=O)[O-])cc3c1CC(=O)N2", "residual activity": 22}
{"smiles": "O=C1Nc2ccc(Br)cc2/C1=C\\c1cc2c([nH]1)CCCC2", "residual activity": 69}
{"smiles": "Nc1nc(Nc2ccc(S(N)(=O)=O)cc2)nn1C(=S)Nc1c(F)cccc1F", "residual activity": 0}
{"smiles": "Nc1cccc(-c2cc3c(Oc4cccc(O)c4)ncnc3[nH]2)c1", "residual activity": 20}
{"smiles": "Cc1cc2ncc(-c3ccccc3)nc2cc1C", "residual activity": 87}
{"smiles": "CO[C@@H]1[C@H](N(C)C(=O)c2ccccc2)C[C@H]2O[C@]1(C)n1c3ccccc3c3c4c(c5c6ccccc6n2c5c31)C(=O)NC4", "residual activity": 20}
{"smiles": "CC(=O)c1ccc(N2CCOCC2)cc1O", "residual activity": 84}
{"smiles": "COc1ccc(C(=O)Nc2sc3c(c2C(N)=O)CCCC3)cc1OC", "residual activity": 76}
{"smiles": "CO[C@H]1[C@@H](OC)C[C@H](C)[C@@H](OC)C2=CC(=O)C=C(NC(=O)/C(C)=C/C=C/[C@H](OC)[C@@H](OC(N)=O)/C(C)=C/[C@@H]1C)C2=O", "residual activity": 90}
{"smiles": "O=C1NC(=O)c2cc(Nc3ccc(F)cc3)c(Nc3ccc(F)cc3)cc21", "residual activity": 73}
{"smiles": "Oc1n[nH]c2nnc(-c3c(-c4ccccc4)nn4ccccc34)cc12", "residual activity": 84}
{"smiles": "O=Nc1c(-c2c(O)[nH]c3ccccc23)[nH]c2ccccc12", "residual activity": 49}
{"target": "Tyrosine-protein kinase receptor UFO (Homo sapiens) (UniProt P30530)", "sequence (P30530 whole entry)": "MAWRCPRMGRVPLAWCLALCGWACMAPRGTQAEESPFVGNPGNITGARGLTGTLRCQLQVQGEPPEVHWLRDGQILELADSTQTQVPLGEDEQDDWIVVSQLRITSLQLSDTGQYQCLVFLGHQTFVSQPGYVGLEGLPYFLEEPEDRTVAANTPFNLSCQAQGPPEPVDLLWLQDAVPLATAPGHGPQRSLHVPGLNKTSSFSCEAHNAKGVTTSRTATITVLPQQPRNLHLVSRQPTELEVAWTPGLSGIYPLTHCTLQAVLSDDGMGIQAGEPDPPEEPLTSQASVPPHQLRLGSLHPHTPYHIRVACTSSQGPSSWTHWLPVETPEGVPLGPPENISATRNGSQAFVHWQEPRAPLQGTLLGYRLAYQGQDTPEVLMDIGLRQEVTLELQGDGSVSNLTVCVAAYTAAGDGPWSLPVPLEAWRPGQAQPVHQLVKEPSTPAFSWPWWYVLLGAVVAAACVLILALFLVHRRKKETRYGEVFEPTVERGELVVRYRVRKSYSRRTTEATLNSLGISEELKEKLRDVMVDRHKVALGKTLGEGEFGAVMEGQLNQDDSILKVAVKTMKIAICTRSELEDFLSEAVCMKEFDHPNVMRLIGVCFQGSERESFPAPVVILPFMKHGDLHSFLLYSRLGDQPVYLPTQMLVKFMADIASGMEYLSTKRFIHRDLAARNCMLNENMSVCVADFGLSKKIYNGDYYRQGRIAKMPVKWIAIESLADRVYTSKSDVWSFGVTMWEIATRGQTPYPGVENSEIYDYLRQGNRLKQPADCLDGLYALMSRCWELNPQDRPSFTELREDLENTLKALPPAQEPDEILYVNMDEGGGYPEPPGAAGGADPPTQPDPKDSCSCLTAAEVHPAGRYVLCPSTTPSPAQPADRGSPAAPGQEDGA", "conditions": "at 1 µM", "units": {"residual activity": "%"}}
{"smiles": "CCN(CC)CCCCN1c2ccccc2Oc2ccc(Cl)cc21", "residual activity": 88}
{"smiles": "O=[N+]([O-])c1ccc(-c2nc(-c3ccc(F)cc3)c(-c3ccncc3)[nH]2)cc1", "residual activity": 120}
{"smiles": "Cc1ccc(S(=O)(=O)/C=C/C#N)cc1", "residual activity": 107}
{"smiles": "COc1cc2ncnc(Nc3ccc(NC(=O)c4ccccc4)cc3)c2cc1OC", "residual activity": 99}
{"smiles": "Cn1nc2c3c(cccc31)C(=O)c1ccccc1-2", "residual activity": 90}
{"smiles": "Cc1nc2cc3nc(-c4cccs4)cnc3cc2n1C", "residual activity": 87}
{"smiles": "COc1cc2ncnc(N3CCN(C(=O)Nc4ccc(Oc5ccccc5)cc4)CC3)c2cc1OC", "residual activity": 71}
{"smiles": "CC(C)n1cnc2/c(=N/c3cccc(Cl)c3)nc(NCCO)[nH]c21", "residual activity": 94}
{"smiles": "Cc1cc(Nc2nc(-c3ccccc3)nc3ccccc23)n[nH]1", "residual activity": 33}
{"smiles": "Cc1cncc2cccc(S(=O)(=O)N3CCCN(C(=O)CN)C[C@H]3C)c12", "residual activity": 88}
{"smiles": "Cc1cccc(-c2[nH]c(C(C)(C)C)nc2-c2ccc3c(c2)OCO3)n1", "residual activity": 87}
{"smiles": "N#Cc1cnc2cnc(NCc3cccnc3)cc2c1Nc1ccc(F)c(Cl)c1", "residual activity": 19}
{"smiles": "COc1ccc(S(=O)(=O)N(CCO)c2ccccc2CN(C)C/C=C/c2ccc(Cl)cc2)cc1", "residual activity": 107}
{"smiles": "c1ccc2c(-c3ccncc3)c[nH]c2c1", "residual activity": 81}
{"smiles": "c1ccc(-c2n[nH]cc2-c2ccnc3ccccc23)nc1", "residual activity": 65}
{"smiles": "O=C(Nc1cccc(Nc2nccc(Nc3cccc(C(F)(F)F)c3)n2)c1)C1CC1", "residual activity": 79}
{"smiles": "O=C1Nc2cc(Br)ccc2/C1=C1/Nc2ccccc2/C1=N\\O", "residual activity": 52}
{"smiles": "COc1ccc(OC)c2c(=S)c3ccccc3[nH]c12", "residual activity": 96}
{"smiles": "COc1cc2ncc(-c3ccccc3)nc2cc1OC", "residual activity": 96}
{"smiles": "O=C1NC(=O)c2c1c1c3ccccc3[nH]c1c1[nH]c3cc(Br)ccc3c21", "residual activity": 94}
{"smiles": "O=C(Nc1cccc(Nc2cc(Nc3cccc(C(F)(F)F)c3)ncn2)c1)C1CC1", "residual activity": 102}
{"smiles": "N#CCCc1ccc2c(c1)-c1[nH]c3ccc([N+](=O)[O-])cc3c1CC(=O)N2", "residual activity": 57}
{"smiles": "O=C1Nc2ccc(Br)cc2/C1=C\\c1cc2c([nH]1)CCCC2", "residual activity": 72}
{"smiles": "Nc1nc(Nc2ccc(S(N)(=O)=O)cc2)nn1C(=S)Nc1c(F)cccc1F", "residual activity": 3}
{"smiles": "Nc1cccc(-c2cc3c(Oc4cccc(O)c4)ncnc3[nH]2)c1", "residual activity": 101}
{"smiles": "Cc1cc2ncc(-c3ccccc3)nc2cc1C", "residual activity": 100}
{"smiles": "CO[C@@H]1[C@H](N(C)C(=O)c2ccccc2)C[C@H]2O[C@]1(C)n1c3ccccc3c3c4c(c5c6ccccc6n2c5c31)C(=O)NC4", "residual activity": 14}
{"smiles": "CC(=O)c1ccc(N2CCOCC2)cc1O", "residual activity": 110}
{"smiles": "COc1ccc(C(=O)Nc2sc3c(c2C(N)=O)CCCC3)cc1OC", "residual activity": 76}
{"smiles": "CO[C@H]1[C@@H](OC)C[C@H](C)[C@@H](OC)C2=CC(=O)C=C(NC(=O)/C(C)=C/C=C/[C@H](OC)[C@@H](OC(N)=O)/C(C)=C/[C@@H]1C)C2=O", "residual activity": 104}
{"smiles": "O=C1NC(=O)c2cc(Nc3ccc(F)cc3)c(Nc3ccc(F)cc3)cc21", "residual activity": 94}
{"smiles": "Oc1n[nH]c2nnc(-c3c(-c4ccccc4)nn4ccccc34)cc12", "residual activity": 118}
{"smiles": "O=Nc1c(-c2c(O)[nH]c3ccccc23)[nH]c2ccccc12", "residual activity": 17}
{"smiles": "N#CC(C#N)=C(N)/C(C#N)=C/c1ccc(O)cc1", "residual activity": 92}
{"smiles": "c1ccc(-c2n[nH]c3c2oc2ccccc23)cc1", "residual activity": 81}
